# Experimental data: the supplement of paper PMC6522484
# ± gives the standard deviation of the averaged measurements.
# What was measured:
# DLD1 [1] = experiment: cell viability (CellTiter-Glo) relative to plate median (fraction of plate median); higher = more viable cells; details: 5 µM; treatment time 24 h; reporter: 7TFP
# Outline: (§1)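 Colorectal cancer cell lines stably carrying lentiviral TCF/Wnt firefly luciferase reporters (7TFP or TCF4/Wnt) were plated in 384-well plates and, 24 h later, given library compounds at a final 5 µM for 24 h. Firefly luciferase or CellTiterGlo luminescence was read on parallel plates with a Tecan F500 reader. Each well's signal was normalised to the plate median in webcellHTS2 (additive, without log transformation). Values are the mean of two independent replicates.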
# HCT116 = experiment: as above; details: 5 µM; treatment time 24 h; reporter: TCF4/Wnt
# Outline: as §1
# SW480 [2] = experiment: as above; details: 5 µM; treatment time 24 h; reporter: 7TFP
# Outline: as §1
# DLD1 [3] = experiment: TCF/Wnt firefly luciferase reporter signal relative to plate median (fraction of plate median); higher = higher Wnt reporter signal; details: 5 µM; treatment time 24 h; reporter: 7TFP
# Outline: as §1
# SW480 [4] = experiment: as above; details: 5 µM; treatment time 24 h; reporter: 7TFP
# Outline: as §1
Structure (SMILES),cell viability (DLD1 [1]),cell viability (HCT116),cell viability (SW480 [2]),TCF/Wnt firefly luciferase reporter signal (DLD1 [3]),TCF/Wnt firefly luciferase reporter signal (SW480 [4])
CCOC(=O)[C@H](CCc1ccccc1)N[C@@H](C)C(=O)N1[C@H](C(=O)O)C[C@@H]2CCC[C@@H]21,1.11 ± 0.17,1.08 ± 0.014,1.1 ± 0.042,1.06 ± 0.035,1.06 ± 0.1
C=CCNC1=C2C[C@@H](C)C[C@H](OC)[C@H](O)[C@@H](C)/C=C(\C)[C@H](OC(N)=O)[C@@H](OC)/C=C\C=C(/C)C(=O)NC(=CC1=O)C2=O,1.07 ± 0.014,0.623 ± 0.023,0.972 ± 0.04,0.878 ± 0.15,0.731 ± 0.029
CCCCCCCCCCCC1=C(O)C(=O)C=C(O)C1=O,1.01 ± 0.06,1.12 ± 0.071,0.9665 ± 0.00071,1.1 ± 0.028,1.075 ± 0.0071
O=C(c1ccccc1)c1ccc2n1CCC2C(=O)O (stereo not given),1.03 ± 0.095,0.929 ± 0.16,1 ± 0.023,0.911 ± 0.066,0.924 ± 0.021
CC(C)CCC[C@@H](C)[C@H]1CC[C@H]2[C@@H]3CC[C@@H]4C[C@H](O)CC[C@]4(C)[C@H]3CC[C@]12C,1.06 ± 0.028,1.01 ± 0.033,1.02 ± 0.076,0.985 ± 0.036,1.03 ± 0.07
"NC(=O)N(CCc1ccccc1)CCc1ccccc1 [N, N-Bis(2-phenylethyl)urea]",1.08 ± 0.085,1.01 ± 0.014,1.06 ± 0.021,1.03 ± 0.028,0.946 ± 0.077
COc1ccc2c(c1)O[C@H]1c3ccc(OC)cc3OC[C@@H]21,0.969 ± 0.044,0.906 ± 0.12,0.979 ± 0.044,0.792 ± 0.025,0.969 ± 0.086
NCCNCCNCCN,1.03,0.986 ± 0.049,1.01 ± 0.064,0.999 ± 0.058,1.03 ± 0.052
OCCN(CCO)c1nc(N2CCCCC2)c2nc(N(CCO)CCO)nc(N3CCCCC3)c2n1,0.905 ± 0.0042,0.991 ± 0.013,0.973 ± 0.016,1.13 ± 0.042,1.03 ± 0.028
CC1(C)C=Cc2c(cc3occ(-c4ccc5c(c4)OCO5)c(=O)c3c2O)O1,0.951 ± 0.083,0.926 ± 0.17,0.952 ± 0.042,0.909 ± 0.012,1 ± 0.042
Cc1cccc2c3c(ccc12)C1=C(C(=O)C3=O)[C@@H](C)CO1,0.936 ± 0.1,0.825 ± 0.011,1.03 ± 0.014,0.955 ± 0.15,1.08 ± 0.15
Oc1c(Br)cc(Br)c2cccnc12,1.02 ± 0.021,1.07 ± 0.071,0.965 ± 0.064,1.24 ± 0.014,1.12 ± 0.028
COc1ccc(C(=O)O)c(O)c1OC,0.991 ± 0.055,0.977 ± 0.12,0.9195 ± 0.00071,0.803 ± 0.069,0.905 ± 0.19
O=C(Oc1cc(OC(=O)c2ccccc2)c2c(c1)O[C@H](c1ccc(OC(=O)c3ccccc3)c(OC(=O)c3ccccc3)c1)[C@@H](OC(=O)c1ccccc1)C2)c1ccccc1,1.04 ± 0.059,1.065 ± 0.0071,1.06 ± 0.071,0.978 ± 0.046,0.972 ± 0.016
CC1(C)O[C@@H]2C[C@H]3[C@@H]4CCC5=CC(=O)C=C[C@]5(C)[C@@]4(F)[C@@H](O)C[C@]3(C)[C@]2(C(=O)CO)O1,0.955 ± 0.027,0.965 ± 0.024,1.03 ± 0.042,1.09 ± 0.021,0.951 ± 0.051
CCOc1ccc(NC(C)=O)cc1,0.956 ± 0.12,1.065 ± 0.0071,1 ± 0.021,1.01 ± 0.08,1.06 ± 0.05
COc1c(O)cccc1O,0.99 ± 0.042,0.962 ± 0.17,1.01,1.16 ± 0.05,1.06 ± 0.021
Cc1cc(C(C)(C)C)c(O)c(C(C)(C)C)c1,0.926 ± 0.054,0.925 ± 0.057,1.004 ± 0.0092,1.04 ± 0.09,0.969 ± 0.011
CCN(CC)Cc1cc(Nc2ccnc3cc(Cl)ccc23)ccc1O,0.908 ± 0.064,0.967 ± 0.016,0.946 ± 0.051,0.952 ± 0.17,0.921 ± 0.25
O=c1c(-c2ccccc2)coc2cc(O)cc(O)c12,0.94 ± 0.11,0.883 ± 0.027,0.993 ± 0.053,0.926 ± 0.097,1.04 ± 0.18
CC=CC1=C(C(=O)O)N2C(=O)[C@@H](NC(=O)[C@H](N)c3ccc(O)cc3)[C@H]2SC1,0.992 ± 0.012,1.03 ± 0.06,0.983 ± 0.039,1.09 ± 0.099,1.17 ± 0.064
O=C(O)c1c2ccccc2cc2ccccc12,0.959 ± 0.043,1.02 ± 0.13,1.01 ± 0.052,0.934 ± 0.064,0.872 ± 0.073
CCC1=C[C@@H]2CN(C1)Cc1c([nH]c3ccccc13)[C@@](C(=O)OC)(c1cc3c(cc1OC)N(C)[C@H]1[C@@](O)(C(=O)OC)[C@H](OC(C)=O)[C@]4(CC)C=CCN5CC[C@]31[C@@H]54)C2,1 ± 0.11,0.544 ± 0.17,1.12 ± 0.11,0.911 ± 0.13,0.892 ± 0.12
CC(N)C(=O)OC(C)(C)Cc1ccc(Cl)cc1 (stereo not given),1.11 ± 0.042,1.15 ± 0.064,1.02 ± 0.036,0.945 ± 0.013,0.879 ± 0.1
CC(=O)Oc1ccc2c(c1OC(C)=O)OCC1(O)Cc3c(cc(OC(C)=O)c(OC(C)=O)c3OC(C)=O)C21 (stereo not given),0.96 ± 0.017,1.02 ± 0.074,0.959 ± 0.059,0.939 ± 0.05,0.9105 ± 0.0064
C[C@H](CCC(=O)O)[C@H]1CC[C@H]2[C@@H]3CC[C@@H]4CCCC[C@]4(C)[C@H]3CC[C@]12C,0.984 ± 0.016,1.06 ± 0.035,1.06 ± 0.09,0.905 ± 0.044,1.03 ± 0.059
CCOC(=O)c1c(C)cc(OC)cc1O,0.947 ± 0.033,0.908 ± 0.03,0.954 ± 0.066,0.874 ± 0.021,1.04 ± 0.064
CC(=O)OCC(=O)[C@@]1(O)[C@H](C)C[C@H]2[C@@H]3CCC4=CC(=O)C=C[C@]4(C)[C@@]3(F)[C@@H](O)C[C@@]21C,1.06 ± 0.085,0.952 ± 0.054,1.02 ± 0.088,0.958 ± 0.037,0.969 ± 0.044
O=C(O)c1ccc2c(c1)OCO2,0.927 ± 0.12,1.09 ± 0.078,0.948 ± 0.033,0.927 ± 0.022,0.866 ± 0.12
CCN(CC)CCOC(=O)C(c1ccccc1)C1CCCCC1 (stereo not given),0.986 ± 0.0071,0.938 ± 0.13,0.978 ± 0.046,0.996 ± 0.0057,1.05 ± 0.075
